# According to paper PMC5540273 (PLoS ONE, 2017):
# Assays:
# Conditions in all cases: concentration: 1 μM, replicates: in singlicate; n = 1
# CSNK1G1 = system: CSNK1G1
# CSNK1G2 = system: CSNK1G2
# CSNK1G3 = system: CSNK1G3
# CSNK2A1 = system: CSNK2A1
# CSNK2A2 = system: CSNK2A2
# CTK = system: T1, CTK
# T1 construct: gene MATK
# DAPK1 = system: DAPK1
# DAPK2 = system: DAPK2
# DAPK3 = system: DAPK3
# DCAMKL1 = system: T2, DCAMKL1
# T2 construct: gene DCLK1
# DCAMKL2 = system: T3, DCAMKL2
# T3 construct: gene DCLK2
# DCAMKL3 = system: T4, DCAMKL3
# T4 construct: gene DCLK3
# DDR1 = system: DDR1
# DDR2 = system: DDR2
# DLK = system: T5, DLK
# T5 construct: gene MAP3K12
# DMPK2 = system: T6, DMPK2
# T6 construct: gene CDC42BPG
# DMPK = system: DMPK
# DRAK1 = system: T7, DRAK1
# T7 construct: gene STK17A
# DRAK2 = system: T8, DRAK2
# T8 construct: gene STK17B
# DYRK1A = system: DYRK1A
# 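Note: KINOMEscan kinase panel screen.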
structure (smiles),measurement,setting,value
COC(=O)Nc1nc2cc(Oc3ccc(NC(=O)Nc4cc(C(F)(F)F)ccc4F)cn3)ccc2[nH]1.Cl.Cl [GW681170],%Inh,CSNK1G1,10%
same,%Inh,CSNK1G2,6%
same,%Inh,CSNK1G3,18%
same,%Inh,CSNK2A1,0%
same,%Inh,CSNK2A2,72%
same,%Inh,CTK,0%
same,%Inh,DAPK1,51%
same,%Inh,DAPK2,0%
same,%Inh,DAPK3,9%
same,%Inh,DCAMKL1,11%
same,%Inh,DCAMKL2,15%
same,%Inh,DCAMKL3,3%
same,%Inh,DDR1,100%
same,%Inh,DDR2,97.1%
same,%Inh,DLK,35%
same,%Inh,DMPK2,0%
same,%Inh,DMPK,0%
same,%Inh,DRAK1,16%
same,%Inh,DRAK2,0%
same,%Inh,DYRK1A,0%
O=C(Nc1cccc(-c2nn3ccccc3c2-c2ccnc(Nc3cccc(F)c3)n2)c1)c1c(F)ccc(F)c1Cl [GSK357952],%Inh,CSNK1G1,0%
same,%Inh,CSNK1G2,0%
same,%Inh,CSNK1G3,25%
same,%Inh,CSNK2A1,41%
same,%Inh,CSNK2A2,12%
same,%Inh,CTK,15%
same,%Inh,DAPK1,0%
same,%Inh,DAPK2,0%
same,%Inh,DAPK3,0%
same,%Inh,DCAMKL1,3%
same,%Inh,DCAMKL2,7%
same,%Inh,DCAMKL3,1%
same,%Inh,DDR1,100%
same,%Inh,DDR2,82%
same,%Inh,DLK,3%
same,%Inh,DMPK2,19%
same,%Inh,DMPK,0%
same,%Inh,DRAK1,3%
same,%Inh,DRAK2,0%
same,%Inh,DYRK1A,6%
CSc1cccc2c(-c3ccncn3)c(-c3ccc(F)cc3)nn12 [GW514786],%Inh,CSNK1G1,3%
same,%Inh,CSNK1G2,10%
same,%Inh,CSNK1G3,21%
same,%Inh,CSNK2A1,0%
same,%Inh,CSNK2A2,13%
same,%Inh,CTK,0%
same,%Inh,DAPK1,0%
same,%Inh,DAPK2,0%
same,%Inh,DAPK3,0%
same,%Inh,DCAMKL1,5%
same,%Inh,DCAMKL2,20%
same,%Inh,DCAMKL3,0%
same,%Inh,DDR1,78%
same,%Inh,DDR2,63%
same,%Inh,DLK,24%
same,%Inh,DMPK2,59%
same,%Inh,DMPK,13%
same,%Inh,DRAK1,0%
same,%Inh,DRAK2,0%
same,%Inh,DYRK1A,18%
COc1ccc(Nc2nccc(NCCNC(=O)c3cc4ccccc4s3)n2)cc1 [GSK1379896],%Inh,CSNK1G1,54%
same,%Inh,CSNK1G2,0%
same,%Inh,CSNK1G3,27%
same,%Inh,CSNK2A1,0%
same,%Inh,CSNK2A2,15%
same,%Inh,CTK,0%
same,%Inh,DAPK1,4%
same,%Inh,DAPK2,2%
same,%Inh,DAPK3,0%
same,%Inh,DCAMKL1,10%
same,%Inh,DCAMKL2,0%
same,%Inh,DCAMKL3,0%
same,%Inh,DDR1,0%
same,%Inh,DDR2,15%
same,%Inh,DLK,0%
same,%Inh,DMPK2,0%
same,%Inh,DMPK,0%
same,%Inh,DRAK1,0%
same,%Inh,DRAK2,0%
same,%Inh,DYRK1A,0%
c1ccc(Oc2ccc(Nc3ccnc4cc(-c5ccc(CNCCN6CCOCC6)o5)ccc34)cc2)nc1 [GW567145],%Inh,CSNK1G1,2%
same,%Inh,CSNK1G2,0%
same,%Inh,CSNK1G3,13%
same,%Inh,CSNK2A1,0%
same,%Inh,CSNK2A2,18%
same,%Inh,CTK,0%
same,%Inh,DAPK1,0%
same,%Inh,DAPK2,2%
same,%Inh,DAPK3,18%
same,%Inh,DCAMKL1,20%
same,%Inh,DCAMKL2,0%
same,%Inh,DCAMKL3,0%
same,%Inh,DDR1,0%
same,%Inh,DDR2,50%
same,%Inh,DLK,49%
same,%Inh,DMPK2,0%
same,%Inh,DMPK,0%
same,%Inh,DRAK1,2%
same,%Inh,DRAK2,54%
same,%Inh,DYRK1A,0%
CC(=O)Nc1nc2cnc(Nc3cc(NC(=O)c4cccc(C5(C#N)CC5)c4Cl)ccc3C)nc2s1,%Inh,CSNK1G1,0%
same,%Inh,CSNK1G2,0%
same,%Inh,CSNK1G3,0%
same,%Inh,CSNK2A1,0%
same,%Inh,CSNK2A2,0%
same,%Inh,CTK,52%
same,%Inh,DAPK1,0%
same,%Inh,DAPK2,0%
same,%Inh,DAPK3,0%
same,%Inh,DCAMKL1,23%
same,%Inh,DCAMKL2,0%
same,%Inh,DCAMKL3,0%
same,%Inh,DDR1,100%
same,%Inh,DDR2,99.4%
same,%Inh,DLK,0%
same,%Inh,DMPK2,0%
same,%Inh,DMPK,0%
same,%Inh,DRAK1,0%
same,%Inh,DRAK2,10%
same,%Inh,DYRK1A,0%
Cc1cccc(NC(=O)Nc2ccc(Oc3ncnc4ccn(C)c34)cc2)c1,%Inh,CSNK1G1,0%
same,%Inh,CSNK1G2,10%
same,%Inh,CSNK1G3,5%
same,%Inh,CSNK2A1,0%
same,%Inh,CSNK2A2,0%
same,%Inh,CTK,0%
same,%Inh,DAPK1,0%
same,%Inh,DAPK2,0%
same,%Inh,DAPK3,0%
same,%Inh,DCAMKL1,45%
same,%Inh,DCAMKL2,0%
same,%Inh,DCAMKL3,0%
same,%Inh,DDR1,99.3%
same,%Inh,DDR2,98.7%
same,%Inh,DLK,0%
same,%Inh,DMPK2,0%
same,%Inh,DMPK,0%
same,%Inh,DRAK1,0%
same,%Inh,DRAK2,0%
same,%Inh,DYRK1A,0%
Cc1occc1-c1ncc(OC[C@@H](N)Cc2c[nH]c3ccccc23)cc1-c1ccc2[nH]nc(C)c2c1.O=C(O)C(F)(F)F [GSK682037],%Inh,CSNK1G1,76%
same,%Inh,CSNK1G2,95.5%
same,%Inh,CSNK1G3,93.7%
same,%Inh,CSNK2A1,0%
same,%Inh,CSNK2A2,8%
same,%Inh,CTK,0%
same,%Inh,DAPK1,0%
same,%Inh,DAPK2,0%
same,%Inh,DAPK3,2%
same,%Inh,DCAMKL1,10%
same,%Inh,DCAMKL2,14%
same,%Inh,DCAMKL3,0%
same,%Inh,DDR1,0%
same,%Inh,DDR2,5%
same,%Inh,DLK,1%
same,%Inh,DMPK2,67%
same,%Inh,DMPK,95%
same,%Inh,DRAK1,0%
same,%Inh,DRAK2,0%
same,%Inh,DYRK1A,15%
C[C@@H]1CC[C@@H](C(=O)Nc2ccccc2)CN1c1cc(-c2ccc3c(N)n[nH]c3c2)nc(N)n1 [GSK2286062],%Inh,CSNK1G1,13%
same,%Inh,CSNK1G2,8%
same,%Inh,CSNK1G3,14%
same,%Inh,CSNK2A1,54%
same,%Inh,CSNK2A2,7%
same,%Inh,CTK,0%
same,%Inh,DAPK1,0%
same,%Inh,DAPK2,23%
same,%Inh,DAPK3,20%
same,%Inh,DCAMKL1,7%
same,%Inh,DCAMKL2,17%
same,%Inh,DCAMKL3,0%
same,%Inh,DDR1,1%
same,%Inh,DDR2,22%
same,%Inh,DLK,17%
same,%Inh,DMPK2,0%
same,%Inh,DMPK,0%
same,%Inh,DRAK1,18%
same,%Inh,DRAK2,0%
same,%Inh,DYRK1A,3%
Oc1cc(Nc2ccnc3cc(I)ccc23)ccc1F [GW552771],%Inh,CSNK1G1,0%
same,%Inh,CSNK1G2,0%
same,%Inh,CSNK1G3,0%
same,%Inh,CSNK2A1,23%
same,%Inh,CSNK2A2,0%
same,%Inh,CTK,6%
same,%Inh,DAPK1,0%
same,%Inh,DAPK2,0%
same,%Inh,DAPK3,30%
same,%Inh,DCAMKL1,0%
same,%Inh,DCAMKL2,0%
same,%Inh,DCAMKL3,0%
same,%Inh,DDR1,14%
same,%Inh,DDR2,19%
same,%Inh,DLK,32%
same,%Inh,DMPK2,0%
same,%Inh,DMPK,0%
same,%Inh,DRAK1,0%
same,%Inh,DRAK2,6%
same,%Inh,DYRK1A,36%
